Source: the supplement of paper PMC6522484
± gives the standard deviation of the averaged measurements.

Assays:
DLD1 [1] = test: cell viability (CellTiter-Glo) relative to plate median (fraction of plate median); higher = more viable cells; conditions: 5 µM; treatment time 24 h; reporter: 7TFP
Outline: (§1)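 Signals from firefly luciferase or CellTiterGlo readouts were normalised well by well to the plate median using webcellHTS2, additively and with no log transformation. They came from colorectal cancer cell lines stably holding lentiviral TCF/Wnt firefly luciferase reporters (7TFP or TCF4/Wnt), treated with library compounds at a final 5 µM for 24 h. The mean of two independent replicates is given.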

HCT116 = test: as above; conditions: 5 µM; treatment time 24 h; reporter: TCF4/Wnt
Outline: as §1

SW480 [2] = test: as above; conditions: 5 µM; treatment time 24 h; reporter: 7TFP
Outline: as §1

DLD1 [3] = test: TCF/Wnt firefly luciferase reporter signal relative to plate median (fraction of plate median); higher = higher Wnt reporter signal; conditions: 5 µM; treatment time 24 h; reporter: 7TFP
Outline: as §1

SW480 [4] = test: as above; conditions: 5 µM; treatment time 24 h; reporter: 7TFP
Outline: as §1

Structure (SMILES)	cell viability (DLD1 [1])	cell viability (HCT116)	cell viability (SW480 [2])	TCF/Wnt firefly luciferase reporter signal (DLD1 [3])	TCF/Wnt firefly luciferase reporter signal (SW480 [4])
C[C@]12CC[C@@H](O)C[C@H]1CCc1ccccc12 [3alpha-HYDROXY-4,4-BISNOR-8,11,13-PODOCARPATRIENE]	1.03 ± 0.08	1.01 ± 0.27	1.03 ± 0.014	0.971 ± 0.022	1.15 ± 0.064
COc1ccc(C(=O)c2ccccc2)c(O)c1	1.04 ± 0.042	1.185 ± 0.0071	1.01 ± 0.016	0.8625 ± 0.0064	1.05 ± 0.028
COc1cc(O)ccc1C(C)=O	0.941 ± 0.059	0.97 ± 0.015	0.92 ± 0.0071	0.889 ± 0.054	0.97 ± 0.026
NCCCC[C@H](NC(=O)[C@H](Cc1ccc(O)cc1)NC(=O)[C@@H](N)CCCCN)C(=O)O	1.04 ± 0.064	0.967 ± 0.042	1.06 ± 0.035	1.05 ± 0.095	1.03
CC1(C)[C@@H](OC(=O)CCC(=O)O)CC[C@]2(C)[C@H]3C(=O)C=C4[C@@H]5C[C@@](C)(C(=O)O)CC[C@]5(C)CC[C@@]4(C)[C@]3(C)CC[C@@H]12	1 ± 0.011	1.02 ± 0.035	1.06 ± 0.014	1.09	1.01
COc1cc(OC)c2c(c1Cl)O[C@@]1(C(=O)CC(=O)C[C@H]1C)C2=O	1.02 ± 0.014	0.983 ± 0.14	1.005 ± 0.0071	1.13 ± 0.057	1.02 ± 0.028
CCCCC1C(=O)N(c2ccccc2)N(c2ccccc2)C1=O	1.02 ± 0.063	0.987 ± 0.12	1.035 ± 0.0071	1.14 ± 0.085	1.01 ± 0.024
Cc1cc(N)c2ccccc2[n+]1CCCCCCCCCC[n+]1c(C)cc(N)c2ccccc21	0.995 ± 0.092	0.907 ± 0.042	0.989 ± 0.087	0.751 ± 0.18	0.793 ± 0.11
CC(=O)/C(=C\c1ccccc1)CC(=O)O	0.984 ± 0.037	1.03 ± 0.047	1 ± 0.05	0.894 ± 0.0085	0.996 ± 0.02
COc1cc2c3cc1Oc1cc(ccc1O)C[C@@H]1c4c(cc(OC)c(O)c4Oc4ccc(cc4)C[C@@H]3N(C)CC2)CC[N+]1(C)C	0.992 ± 0.012	1.01 ± 0.1	1.01 ± 0.045	0.977 ± 0.089	1.07 ± 0.05
O=C(O[C@@H]1Cc2c(O)cc(O)cc2O[C@@H]1c1cc(O)c(=O)c2c(O)c(O)cc([C@H]3Oc4cc(O)cc(O)c4C[C@H]3O)c2c1)c1cc(O)c(O)c(O)c1	1.04 ± 0.069	1.15 ± 0.028	1.01 ± 0.021	1.1 ± 0.057	1.04 ± 0.05
CCCCCCc1ccc(O)cc1O.Nc1c2ccccc2nc2ccccc12	1.03 ± 0.056	0.829 ± 0.0071	1.1 ± 0.057	1.98 ± 0.34	0.848 ± 0.045
CN1CCc2c(c3ccccc3n2Cc2ccccc2)C1	1.01 ± 0.051	1.01 ± 0.029	1.04 ± 0.035	1.05 ± 0.1	0.961 ± 0.14
C=C(C)[C@@H]1CC=C(CO)CC1	0.968 ± 0.1	0.972 ± 0.12	0.996 ± 0.0042	0.952 ± 0.016	0.972 ± 0.054
Cc1ccc(N(CC2=NCCN2)c2cccc(O)c2)cc1	1.01 ± 0.042	0.992 ± 0.2	1.02 ± 0.014	0.92 ± 0.039	0.94 ± 0.044
NC(=O)c1cccnc1	1.02 ± 0.021	1.01 ± 0.025	0.982 ± 0.021	1.16 ± 0.057	1.15 ± 0.11
O=C(/C=C/C=C/c1ccc2c(c1)OCO2)N1CCCCC1	1 ± 0.038	1.05 ± 0.12	1.03	1.16 ± 0.18	1.08 ± 0.19
CCOC(=O)c1ccc(N)cc1	1 ± 0.05	0.903 ± 0.076	1.005 ± 0.0071	0.9395 ± 0.0092	0.897 ± 0.09
Cn1c(=O)[nH]c(=O)c2[nH]cnc21	0.955 ± 0.026	0.8635 ± 0.0064	0.967 ± 0.032	1.09 ± 0.17	1.16 ± 0.042
COc1cc2occ(-c3ccc(O)cc3)c(=O)c2cc1O [Kakkatin]	1.04 ± 0.028	1.06 ± 0.14	1.01 ± 0.044	1.22 ± 0.028	1.09 ± 0.064
CCCCCCc1ccc(O)cc1O	1.04 ± 0.061	1.14 ± 0.021	1.07	1.09 ± 0.014	1 ± 0.11
CC1(C)NC(=O)N(c2ccc([N+](=O)[O-])c(C(F)(F)F)c2)C1=O	1.05 ± 0.084	0.983 ± 0.052	1 ± 0.042	1.02 ± 0.014	0.961 ± 0.044
COc1c(Cl)ccc(Cl)c1C(=O)O	1.01 ± 0.039	1.11 ± 0.16	0.99 ± 0.057	1 ± 0.15	0.874 ± 0.0057
Cc1oncc1C(=O)Nc1ccc(C(F)(F)F)cc1	1.05 ± 0.11	1.15	1.13 ± 0.071	1.14 ± 0.05	1.05 ± 0.11
Cc1cccc(Nc2ccccc2C(=O)O)c1C	1.03 ± 0.1	1 ± 0.038	1.07 ± 0.014	0.927 ± 0.052	1.01 ± 0.089
C[C@@H]1C/C=C2\SC[C@@H](NC(=O)c3coc(n3)C[C@H](O)C[C@H](O)/C=C/C=C/CNC2=O)C(=O)O1 [Griseoviridin]	0.995 ± 0.021	1.04 ± 0.05	1.01 ± 0.021	0.873 ± 0.12	0.957 ± 0.034
O=C([O-])[C@H]1/C(=C/CO)O[C@@H]2CC(=O)N21.[Li+]	1.045 ± 0.0071	1.04 ± 0.064	1.02 ± 0.049	1.04 ± 0.092	1.125 ± 0.0071
C=C1[C@H]2CC[C@@]3(C)[C@H](c4ccoc4)OC(=O)C[C@]13O[C@H]1C[C@H](O)C(C)(C)[C@H](CC(=O)OC)[C@]12C [3-DEOXY-3beta-HYDROXYANGOLENSIC ACID METHYL ESTER]	1.01 ± 0.061	0.958 ± 0.1	1.05 ± 0.11	1.06 ± 0.05	0.952 ± 0.035
COc1cc(O)cc(OC)c1OC	1.01 ± 0.019	1.01 ± 0.015	0.942 ± 0.074	0.941 ± 0.021	0.978 ± 0.0028
CC1(C)C(=O)C=C[C@@]2(C)C1CC(=O)[C@@]1(C)C3=CC(=O)O[C@@H](c4ccoc4)[C@]3(C)CCC12 (stereo not given in full)	0.921 ± 0.04	0.988 ± 0.045	0.977 ± 0.027	0.913 ± 0.03	0.956 ± 0.076
